Assay in all cases: log2 ratio of Biotin-Ahx-Ub-VS probe labelling (fragment/DMSO); higher = less target engagement (more negative = stronger competition), active = hit call of the paper (q ≤ 0.05, log2 ratio ≤ -1)
Common to all, as to conditions: compound concentration: 200 uM; treatment time: 3 h

Test [1] deals with USP34 (UniProt Q70CQ2). The gist of the method: (§1)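 Labelled DUBs were enriched with NeutrAvidin, digested with LysC and trypsin, and run by diaPASEF LC-MS/MS. The labelling used Biotin-Ahx-Ub-VS at 0.5 µM final for 1 h on HEK293T lysate (495 µg per sample) previously treated in triplicate with fragment at 200 µM or vehicle for 3 h. Values are average log2 fragment/vehicle ratios by unpaired t-test on global-median-normalised Spectronaut quantities of proteins with ≥2 unique peptides.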

Test [2] addresses T1, USP36 (UniProt Q9P275).
T1 sequence (whole entry): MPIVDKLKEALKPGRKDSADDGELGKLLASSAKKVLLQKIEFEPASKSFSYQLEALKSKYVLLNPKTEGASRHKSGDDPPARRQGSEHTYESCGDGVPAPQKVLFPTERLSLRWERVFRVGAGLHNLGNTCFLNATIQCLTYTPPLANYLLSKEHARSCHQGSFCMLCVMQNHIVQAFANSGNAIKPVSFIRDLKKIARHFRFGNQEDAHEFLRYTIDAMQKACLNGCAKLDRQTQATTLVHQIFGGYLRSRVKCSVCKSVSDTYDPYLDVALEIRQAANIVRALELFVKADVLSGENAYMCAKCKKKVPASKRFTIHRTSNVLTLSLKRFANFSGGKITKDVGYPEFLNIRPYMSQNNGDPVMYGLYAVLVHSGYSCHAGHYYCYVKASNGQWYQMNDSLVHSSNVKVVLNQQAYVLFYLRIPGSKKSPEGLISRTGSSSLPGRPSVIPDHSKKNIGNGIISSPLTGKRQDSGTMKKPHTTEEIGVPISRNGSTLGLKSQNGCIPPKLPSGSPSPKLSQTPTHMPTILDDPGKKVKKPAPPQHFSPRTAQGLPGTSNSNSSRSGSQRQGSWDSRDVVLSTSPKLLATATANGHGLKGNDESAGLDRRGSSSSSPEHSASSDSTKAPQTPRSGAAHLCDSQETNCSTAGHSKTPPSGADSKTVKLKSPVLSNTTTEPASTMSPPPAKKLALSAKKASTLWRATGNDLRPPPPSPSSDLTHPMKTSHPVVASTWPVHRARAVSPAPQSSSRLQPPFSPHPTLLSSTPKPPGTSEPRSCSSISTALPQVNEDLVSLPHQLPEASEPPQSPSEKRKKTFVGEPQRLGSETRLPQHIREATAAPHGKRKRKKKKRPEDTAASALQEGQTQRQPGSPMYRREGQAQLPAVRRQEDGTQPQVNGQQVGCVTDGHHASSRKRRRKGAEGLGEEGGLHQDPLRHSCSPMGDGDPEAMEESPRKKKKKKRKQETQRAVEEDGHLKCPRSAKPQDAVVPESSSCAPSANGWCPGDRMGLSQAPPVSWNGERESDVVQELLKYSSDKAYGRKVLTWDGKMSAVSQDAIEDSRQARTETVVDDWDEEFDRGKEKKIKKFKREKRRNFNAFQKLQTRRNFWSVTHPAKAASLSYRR
The essentials:
as §1

Test [3] has as its target T2, USP38 (UniProt Q8NB14).
T2 sequence (whole entry): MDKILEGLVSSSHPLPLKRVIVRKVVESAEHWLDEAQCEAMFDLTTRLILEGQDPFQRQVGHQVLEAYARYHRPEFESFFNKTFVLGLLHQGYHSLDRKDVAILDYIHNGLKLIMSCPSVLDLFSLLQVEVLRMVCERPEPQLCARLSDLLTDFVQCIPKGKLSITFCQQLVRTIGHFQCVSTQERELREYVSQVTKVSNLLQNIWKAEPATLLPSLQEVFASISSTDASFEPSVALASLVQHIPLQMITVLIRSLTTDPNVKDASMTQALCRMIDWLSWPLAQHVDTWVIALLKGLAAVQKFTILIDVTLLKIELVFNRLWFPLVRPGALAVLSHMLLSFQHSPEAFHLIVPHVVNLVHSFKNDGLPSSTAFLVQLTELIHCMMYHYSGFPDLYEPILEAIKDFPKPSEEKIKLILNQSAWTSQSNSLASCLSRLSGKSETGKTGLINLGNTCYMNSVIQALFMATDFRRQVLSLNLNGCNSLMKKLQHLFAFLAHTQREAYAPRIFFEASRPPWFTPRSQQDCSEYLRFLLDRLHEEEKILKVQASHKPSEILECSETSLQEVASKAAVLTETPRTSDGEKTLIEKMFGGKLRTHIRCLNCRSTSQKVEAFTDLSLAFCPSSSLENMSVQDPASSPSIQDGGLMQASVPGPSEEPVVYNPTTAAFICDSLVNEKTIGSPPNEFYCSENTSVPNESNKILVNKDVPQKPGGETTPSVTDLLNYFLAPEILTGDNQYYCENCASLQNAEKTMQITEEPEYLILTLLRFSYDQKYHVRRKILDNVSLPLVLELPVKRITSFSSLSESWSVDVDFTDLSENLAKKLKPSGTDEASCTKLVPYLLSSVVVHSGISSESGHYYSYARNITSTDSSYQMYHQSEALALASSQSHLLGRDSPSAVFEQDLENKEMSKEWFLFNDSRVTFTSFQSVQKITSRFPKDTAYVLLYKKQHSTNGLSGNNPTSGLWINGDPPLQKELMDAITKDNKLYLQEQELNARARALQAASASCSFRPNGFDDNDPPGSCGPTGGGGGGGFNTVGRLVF
The gist of the method: as §1

In test [4] the target is T3, USP39 (UniProt Q53GS9).
T3 sequence (whole entry): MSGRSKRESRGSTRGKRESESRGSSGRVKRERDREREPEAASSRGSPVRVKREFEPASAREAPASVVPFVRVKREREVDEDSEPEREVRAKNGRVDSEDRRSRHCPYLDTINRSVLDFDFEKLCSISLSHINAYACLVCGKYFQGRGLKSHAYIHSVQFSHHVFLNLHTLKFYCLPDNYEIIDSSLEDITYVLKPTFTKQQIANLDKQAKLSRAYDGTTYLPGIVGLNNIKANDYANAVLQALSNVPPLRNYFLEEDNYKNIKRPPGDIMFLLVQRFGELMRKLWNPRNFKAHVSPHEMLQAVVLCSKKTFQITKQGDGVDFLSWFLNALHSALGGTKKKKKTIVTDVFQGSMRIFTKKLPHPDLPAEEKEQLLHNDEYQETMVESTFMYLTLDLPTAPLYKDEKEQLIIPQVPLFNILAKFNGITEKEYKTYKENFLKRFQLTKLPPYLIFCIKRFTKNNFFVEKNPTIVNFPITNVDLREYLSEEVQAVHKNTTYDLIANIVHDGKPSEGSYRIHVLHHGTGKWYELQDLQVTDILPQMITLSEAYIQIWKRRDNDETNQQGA
The essentials:
as §1

Test [5] addresses T4, USP4 (UniProt Q13107).
T4 sequence (whole entry): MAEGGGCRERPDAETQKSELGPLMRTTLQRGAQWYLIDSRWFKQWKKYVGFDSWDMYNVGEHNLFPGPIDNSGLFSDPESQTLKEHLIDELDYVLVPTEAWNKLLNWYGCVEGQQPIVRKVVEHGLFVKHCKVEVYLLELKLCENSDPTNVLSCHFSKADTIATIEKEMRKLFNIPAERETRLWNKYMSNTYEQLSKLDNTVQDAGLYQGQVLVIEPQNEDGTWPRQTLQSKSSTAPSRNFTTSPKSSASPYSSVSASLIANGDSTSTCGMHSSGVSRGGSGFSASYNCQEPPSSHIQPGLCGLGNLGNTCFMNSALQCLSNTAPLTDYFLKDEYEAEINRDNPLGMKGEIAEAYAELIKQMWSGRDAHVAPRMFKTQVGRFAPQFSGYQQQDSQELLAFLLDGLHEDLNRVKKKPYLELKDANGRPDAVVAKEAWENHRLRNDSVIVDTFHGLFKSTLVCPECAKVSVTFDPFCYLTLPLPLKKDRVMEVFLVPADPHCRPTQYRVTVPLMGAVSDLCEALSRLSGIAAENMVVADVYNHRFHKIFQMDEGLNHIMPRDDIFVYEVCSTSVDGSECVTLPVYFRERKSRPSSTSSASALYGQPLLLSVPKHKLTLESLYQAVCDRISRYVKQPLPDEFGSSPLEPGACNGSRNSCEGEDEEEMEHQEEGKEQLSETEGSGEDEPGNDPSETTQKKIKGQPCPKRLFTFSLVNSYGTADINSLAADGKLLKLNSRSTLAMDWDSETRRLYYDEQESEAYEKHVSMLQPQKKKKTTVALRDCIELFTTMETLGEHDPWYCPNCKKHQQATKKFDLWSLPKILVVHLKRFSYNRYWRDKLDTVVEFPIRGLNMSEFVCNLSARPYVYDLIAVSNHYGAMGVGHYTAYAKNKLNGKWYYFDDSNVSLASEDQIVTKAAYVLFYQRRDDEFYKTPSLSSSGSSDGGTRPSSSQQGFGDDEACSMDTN
The essentials:
as §1

Unmarked numbers belong to inactive results.

USP34, sequence (Q70CQ2 whole entry, the tested form may be a part): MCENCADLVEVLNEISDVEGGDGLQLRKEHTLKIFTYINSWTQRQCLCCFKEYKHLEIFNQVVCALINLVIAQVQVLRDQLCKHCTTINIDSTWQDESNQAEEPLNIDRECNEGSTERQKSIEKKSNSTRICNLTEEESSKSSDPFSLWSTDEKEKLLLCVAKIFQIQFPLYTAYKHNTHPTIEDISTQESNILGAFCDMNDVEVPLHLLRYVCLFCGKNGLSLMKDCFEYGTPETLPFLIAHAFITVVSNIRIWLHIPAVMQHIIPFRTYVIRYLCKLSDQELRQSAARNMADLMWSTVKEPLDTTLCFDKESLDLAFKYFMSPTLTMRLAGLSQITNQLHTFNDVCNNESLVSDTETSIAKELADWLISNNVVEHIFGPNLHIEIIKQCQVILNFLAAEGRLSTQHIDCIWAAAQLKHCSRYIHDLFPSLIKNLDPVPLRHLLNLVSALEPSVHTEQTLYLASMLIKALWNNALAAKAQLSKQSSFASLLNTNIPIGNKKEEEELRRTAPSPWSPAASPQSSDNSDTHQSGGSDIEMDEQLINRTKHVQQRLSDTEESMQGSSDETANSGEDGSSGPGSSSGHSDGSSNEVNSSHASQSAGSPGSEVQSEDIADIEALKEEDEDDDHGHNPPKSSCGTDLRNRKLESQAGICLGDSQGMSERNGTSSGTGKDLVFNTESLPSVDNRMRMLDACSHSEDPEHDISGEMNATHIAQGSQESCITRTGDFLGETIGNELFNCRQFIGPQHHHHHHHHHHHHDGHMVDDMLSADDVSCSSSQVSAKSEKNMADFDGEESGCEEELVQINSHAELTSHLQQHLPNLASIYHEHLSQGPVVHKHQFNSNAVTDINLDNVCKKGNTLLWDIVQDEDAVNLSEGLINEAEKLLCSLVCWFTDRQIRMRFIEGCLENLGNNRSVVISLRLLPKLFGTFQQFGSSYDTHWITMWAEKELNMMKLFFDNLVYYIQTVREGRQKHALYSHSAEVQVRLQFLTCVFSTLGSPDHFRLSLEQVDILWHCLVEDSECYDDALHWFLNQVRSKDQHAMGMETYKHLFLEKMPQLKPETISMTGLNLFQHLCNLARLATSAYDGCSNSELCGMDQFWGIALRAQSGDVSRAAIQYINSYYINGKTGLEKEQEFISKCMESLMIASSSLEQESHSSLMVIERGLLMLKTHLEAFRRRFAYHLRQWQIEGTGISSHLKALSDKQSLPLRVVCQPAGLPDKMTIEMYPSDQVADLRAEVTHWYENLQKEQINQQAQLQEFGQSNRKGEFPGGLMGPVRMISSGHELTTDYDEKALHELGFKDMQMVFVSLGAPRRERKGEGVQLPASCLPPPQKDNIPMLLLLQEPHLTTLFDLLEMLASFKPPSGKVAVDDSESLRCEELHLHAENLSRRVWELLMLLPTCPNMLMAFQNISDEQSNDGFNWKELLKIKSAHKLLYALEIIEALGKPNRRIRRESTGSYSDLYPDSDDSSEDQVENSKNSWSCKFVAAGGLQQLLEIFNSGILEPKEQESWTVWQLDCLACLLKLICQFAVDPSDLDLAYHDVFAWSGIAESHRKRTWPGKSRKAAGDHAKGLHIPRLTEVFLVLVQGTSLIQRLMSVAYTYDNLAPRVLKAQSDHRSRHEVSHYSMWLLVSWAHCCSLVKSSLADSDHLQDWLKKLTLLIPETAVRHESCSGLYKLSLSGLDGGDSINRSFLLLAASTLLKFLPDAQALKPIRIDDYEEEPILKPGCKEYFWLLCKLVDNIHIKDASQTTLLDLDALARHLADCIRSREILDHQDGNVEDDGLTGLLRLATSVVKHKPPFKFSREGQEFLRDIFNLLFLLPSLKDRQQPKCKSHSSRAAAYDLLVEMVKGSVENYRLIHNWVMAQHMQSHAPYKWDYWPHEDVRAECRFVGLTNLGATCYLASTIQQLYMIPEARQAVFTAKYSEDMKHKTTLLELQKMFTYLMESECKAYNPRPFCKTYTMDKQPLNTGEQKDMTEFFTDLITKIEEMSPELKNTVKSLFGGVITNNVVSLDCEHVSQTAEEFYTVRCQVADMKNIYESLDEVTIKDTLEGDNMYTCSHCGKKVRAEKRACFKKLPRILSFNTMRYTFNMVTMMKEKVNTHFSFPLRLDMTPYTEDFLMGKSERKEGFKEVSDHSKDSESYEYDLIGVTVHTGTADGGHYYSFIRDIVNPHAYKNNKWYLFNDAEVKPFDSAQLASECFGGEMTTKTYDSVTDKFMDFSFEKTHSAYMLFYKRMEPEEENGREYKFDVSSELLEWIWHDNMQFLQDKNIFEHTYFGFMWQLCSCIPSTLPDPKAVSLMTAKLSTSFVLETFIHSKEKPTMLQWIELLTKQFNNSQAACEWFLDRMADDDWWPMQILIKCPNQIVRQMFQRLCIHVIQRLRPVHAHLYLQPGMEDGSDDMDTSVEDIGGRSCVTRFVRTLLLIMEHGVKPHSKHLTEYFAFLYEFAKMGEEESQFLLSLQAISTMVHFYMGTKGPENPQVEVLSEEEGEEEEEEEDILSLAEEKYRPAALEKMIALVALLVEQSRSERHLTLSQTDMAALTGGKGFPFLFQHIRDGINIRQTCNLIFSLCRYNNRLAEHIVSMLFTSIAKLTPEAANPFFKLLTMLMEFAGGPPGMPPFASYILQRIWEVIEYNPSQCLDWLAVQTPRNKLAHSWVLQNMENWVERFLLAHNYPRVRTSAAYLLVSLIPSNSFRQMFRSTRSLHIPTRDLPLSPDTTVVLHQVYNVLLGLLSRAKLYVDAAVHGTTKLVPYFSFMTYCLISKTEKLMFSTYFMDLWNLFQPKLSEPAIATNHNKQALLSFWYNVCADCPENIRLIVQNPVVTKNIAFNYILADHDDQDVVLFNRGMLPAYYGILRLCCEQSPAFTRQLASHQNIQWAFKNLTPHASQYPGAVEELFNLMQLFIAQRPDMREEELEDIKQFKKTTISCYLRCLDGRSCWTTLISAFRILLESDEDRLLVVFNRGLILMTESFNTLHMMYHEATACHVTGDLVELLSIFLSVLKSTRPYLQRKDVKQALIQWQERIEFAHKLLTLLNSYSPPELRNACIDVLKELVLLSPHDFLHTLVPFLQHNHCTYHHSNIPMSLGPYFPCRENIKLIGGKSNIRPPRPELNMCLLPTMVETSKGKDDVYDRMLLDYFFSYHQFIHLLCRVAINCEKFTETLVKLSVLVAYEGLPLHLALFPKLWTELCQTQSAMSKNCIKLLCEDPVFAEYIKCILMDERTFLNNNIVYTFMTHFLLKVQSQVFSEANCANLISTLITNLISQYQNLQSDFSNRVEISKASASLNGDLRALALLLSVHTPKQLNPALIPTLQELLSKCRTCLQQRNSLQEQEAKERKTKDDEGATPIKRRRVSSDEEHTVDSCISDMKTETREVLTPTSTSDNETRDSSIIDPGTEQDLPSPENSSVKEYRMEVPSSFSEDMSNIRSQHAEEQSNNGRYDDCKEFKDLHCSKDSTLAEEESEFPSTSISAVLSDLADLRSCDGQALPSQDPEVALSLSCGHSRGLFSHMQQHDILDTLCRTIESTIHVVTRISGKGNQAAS

In the case of `O=C(CCl)N1CCc2[nH]c3ccccc3c2C1`, the “log2 ratio of Biotin-Ahx-Ub-VS probe labelling” value was -0.571 in test [1]; 0.0133 in test [2]; -0.674 in test [3]; 5.6e-06 in test [4]; -1.51 (active) in test [5].
